Measured values from PubChem BioAssay (Tox21).
Inconclusive results are not listed. Where a structure was tested more than once in an assay, its records may differ in their call. Values without a mark were called inactive. Calls of active or inactive are those of the source. The call rests on the fitted dose curve; in most records, active means well fitted cell-killing curve with a large enough effect in the repeat runs; inconclusive means weak or mixed curves, or effect the other way; inactive means flat fitted curve, though single readings scatter.

experiment: Nuclear factor erythroid 2-related factor 2/antioxidant responsive element (Nrf2/ARE) small molecule agonists: qHTS cell viability counter screen in human keratinocytes (AID 1919968); settings: KeratinoSens HaCaT ARE cells viability, CellTiter-Fluor, 24 h; series mostly up to 92.4 µM; activity change, negative = cytotoxicity: at the top concentration; further: nearly all actives have a fitted effect of over 55% in size
Excerpt: U.S. Tox21 Program National Center for Advancing Translational Sciences [NCATS] Division of Preclinical Innovation [DPI] U.S. Environmental Protection Agency [EPA] National Institutes of Environmental Health Sciences [NIEHS] National Toxicology Program [NTP] U.S. Food and Drug Administration [FDA] Tox21 Assay Overview: Oxidative stress has been implicated in the pathogenesis of a variety of diseases ranging from cancer to neurodegeneration. The antioxidant response element (ARE) signaling pathway plays an important role in the amelioration of oxidative stress. The KeratinoSens (Givaudan, Switzerland) is an in vitro test method which quantifies luciferase induction as a measure of activation of Keap1-Nrf2-antioxidationt/electrophile response element (ARE) dependant pathway in HaCaT human keratinocytes stably transfected with a selectable plasmid. The KeratinoSens assay is a cell-based assay with a reporter cell line to detect potential skin sensitizers by their ability to induce the Nrf2/ARE-response. The activation of the report gene under culture conditions can be detected by ONE-Glo Luciferase Assay System (Promega, Madison, WI). This cell line has been used to screen the Tox21 10K compound library to identify agonists that induce oxidative stress. The cytotoxicity of the Tox21 compound library against the KS-ARE cell line was tested in parallel by measuring the cell viability using CellTiter- Fluor assay system (Promega, Madison, WI) in the same wells.
Tox21 Assay Protocol Summary: HaCaT derived cell line KeratinoSens were dispensed at 1,500 cells/5uL/well in 1536-well white wall/solid bottom plates using a Multidrop Combi (ThermoFisher Scientific, Waltham, MA) dispenser. After the assay plates were incubated at 37 C/5% CO2 for 5 h, 23 nL of compounds dissolved in DMSO, positive controls or DMSO only was transferred to the assay plate by a pintool workstation (Kalypsys, San Diego, CA). The plates were incubated at 37 C/5% CO2 for 23 h, followed by addition of 1uL/well of CellTiter-Fluor reagent into the assay plates using a Flying Reagent Dispenser (Aurora Discovery, San Diego, CA) for cell viability readout that measures cytotoxicity. After 1 h incubation at 37 C/5% CO2 the fluorescence intensity was measured using a ViewLux (PerkinElmer, Shelton, CT) plate reader.
On the % scale 0 is the no-effect control and ±100 the full control effect; potency means the concentration at half of the fitted maximal effect.

Row | SMILES | activity change, negative = cytotoxicity | Potency
1 | NC(=O)c1ccccc1Cl | 1.55% | 
2 | CCO/C([O-])=N/c1c[n+](N2CCOCC2)no1 | 18.4% [at 42.5 µM] | 
3 | O=C(O)c1cc(=O)c2c(OCC(O)COc3cccc4oc(C(=O)O)cc(=O)c34)cccc2o1 |  | inactive
4 | CCCCCCC1(C)CCC(=O)O1 (stereo not given) | 2.34% | 
5 | CC(C)(C)NC(N)=O | -1.67% | 
6 | C=CC(=O)NC(C)C | 0.812% | 
7 | O=c1c(-c2ccc(O)cc2)coc2cc(O)ccc12 |  | inactive
8 | CC(C)c1ccc(C=O)cc1 | -4.8% | 
9 | O=C(c1ccccc1O)c1ccccc1O | -4.72% | 
10 | NC(=O)CCCCC(N)=O | 1.87% | 
11 | CCCC(=O)CC | -4.94% | 
12 | Nc1ccc([N+](=O)[O-])c(C(F)(F)F)c1 | -11.6% [at 42.5 µM] | 
13 | C/C=C/C(=O)C1=C(C)C=CCC1(C)C | 4.05% | 
14 | N#C[C@@H]1C[C@@H]2C[C@@H]2N1C(=O)[C@@H](N)C12CC3CC(CC(O)(C3)C1)C2 | 1.72% [at 42.5 µM] | 
15 | Nc1ccc(N)c(Cl)c1 | -16.9% | 
16 | CC/C=C\C#N | -0.565% | 
17 | CC(=O)CC(C)(C)C1CCCCC1 | 6.48% | 
18 | CCN(CC)c1ccc2c(C)cc(=O)oc2c1 |  | inactive
19 | C[Si](C)O[Si](C)(C)O[Si](C)(C)O[Si](C)C | 0.0552% | 
20 | ON(Cc1ccccc1)Cc1ccccc1 | 6.7% | 

Row | SMILES | activity change, negative = cytotoxicity | Potency
21 | COCCCOc1cc(C[C@@H](C[C@H](N)[C@@H](O)C[C@H](C(=O)NCC(C)(C)C(N)=O)C(C)C)C(C)C)ccc1OC | 22.8% [at 42.5 µM] | 
22 | CN(CC1(C)CCCO1)S(=O)(=O)c1ccc(Cl)c(S(N)(=O)=O)c1 (stereo not given) | -0.896% [at 42.5 µM] | 
23 | O=c1[nH]c(=O)c2cn[nH]c2[nH]1 | -7.25% | 
24 | O=C(c1ccc(O)cc1O)c1ccc(O)cc1O |  | inactive
25 | NNc1nncc2ccccc12 | -11.5% [at 19 µM] | 30.6 µM (active)
26 | CC(=O)[C@H]1CC[C@H]2[C@@H]3CCC4=CC(=O)CC[C@]4(C)[C@H]3CC[C@]12C |  | inactive
27 | O=C(O)/C=C/c1cnc[nH]1 | -1.35% | 
28 | CC(=O)O[C@H]1C[C@@H]2CC[C@@]1(C)C2(C)C | -0.17% | 
29 | OC[C@H]1O[C@@H]2O[C@H]3[C@H](O)[C@@H](O)[C@@H](O[C@H]4[C@H](O)[C@@H](O)[C@@H](O[C@H]5[C@H](O)[C@@H](O)[C@@H](O[C@H]6[C@H](O)[C@@H](O)[C@@H](O[C@H]7[C@H](O)[C@@H](O)[C@@H](O[C@H]8[C@H](O)[C@@H](O)[C@@H](O[C@H]1[C@H](O)[C@H]2O)O[C@@H]8CO)O[C@@H]7CO)O[C@@H]6CO)O[C@@H]5CO)O[C@@H]4CO)O[C@@H]3CO |  | inactive
30 | CC1=CC[C@@H](C(C)(C)O)CC1 | -0.534% | 
31 | CC1(C)C(C=C(Cl)Cl)C1C(=O)OCc1cccc(Oc2ccccc2)c1 (stereo not given) | 19.8% | 
32 | CC1=CC[C@H](CC=O)C1(C)C | 6.72% | 
33 | C[C@@H]1NC(=O)[C@@H](N)CNC(=O)[C@H](C2CCNC(N)=N2)NC(=O)/C(=C/NC(N)=O)NC(=O)[C@H](CNC(=O)C[C@@H](N)CCCN)NC1=O (stereo not given in full) | -0.202% [at 0.349 µM] | 
34 | NS(=O)(=O)c1cc2c(cc1Cl)NC(C1CC3C=CC1C3)NS2(=O)=O (stereo not given) | 6.62% [at 42.5 µM] | 
35 | O=C[O][Al]([O]C=O)[O]C=O | 1.66% | 
36 | CCCCCCCCOCCC#N | -1.33% | 
37 | CCOC(=O)C(C)Oc1ccc(Oc2cnc3cc(Cl)ccc3n2)cc1 (stereo not given) |  | inactive
38 | O=C(/C=C/c1ccccc1)OCc1ccccc1 |  | inactive
39 | CC(CC=O)CC(C)(C)C (stereo not given) | -2.62% | 
